# Measured values reported in PubChem BioAssay AID1851 (National Center for Advancing Translational Sciences (NCATS), 2009).
# Several values for one entry are separate records, joined by “and”; a condition that tells them apart may be missing. Equal values may be shown once. Hit rate of the full screen: of about 16,000 compounds, about 2,600 (16%) were called active. Another 20% or so got no clear call; they are omitted. Calls come from the whole dose curve; as a rule, active = well fitted curve in the direction sought with a large enough effect; inconclusive = small, poorly fitted or top-dose-only effect, or effect the other way; inactive = no such curve, though single readings can be large or run the other way. Only a sample is shown.
# Molecular target: Cytochrome P450 2D6 (Homo sapiens) (UniProt P10635)
# Sequence (P10635 whole entry, looked up): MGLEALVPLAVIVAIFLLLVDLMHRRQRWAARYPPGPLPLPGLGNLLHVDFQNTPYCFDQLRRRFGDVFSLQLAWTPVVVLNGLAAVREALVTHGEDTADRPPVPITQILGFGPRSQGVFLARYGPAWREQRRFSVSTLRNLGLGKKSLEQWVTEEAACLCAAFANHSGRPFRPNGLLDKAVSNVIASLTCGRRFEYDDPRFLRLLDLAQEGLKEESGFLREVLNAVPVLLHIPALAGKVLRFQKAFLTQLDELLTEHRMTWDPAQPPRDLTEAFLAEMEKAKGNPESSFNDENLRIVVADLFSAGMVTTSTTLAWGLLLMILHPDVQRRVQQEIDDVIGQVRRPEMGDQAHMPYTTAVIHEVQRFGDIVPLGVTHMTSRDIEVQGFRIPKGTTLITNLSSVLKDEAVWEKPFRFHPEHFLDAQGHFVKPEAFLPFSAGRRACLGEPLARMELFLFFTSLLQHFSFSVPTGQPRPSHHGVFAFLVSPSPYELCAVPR
# Assay: Cytochrome panel assay with activity outcomes
# Conditions: recombinant CYP, pro-luciferin dealkylation, luminescence, p450-cyp2d6; series mostly up to 57.1 µM; activity, negative = inhibition: at the top concentration
# % is set by controls: 0 for no effect and ±100 for the full control effect.
SMILES,"activity, negative = inhibition",AC50
COc1ccc(NC(=O)N2CCCC3(CCN(C(=O)c4c(C)noc4C)CC3)C2)cc1,–,10 µM (active)
Nc1nc(-c2ccccc2)cc(-c2ccccc2O)n1,1.69% (inactive),–
Clc1ccccc1CSc1nnc(-c2ccncc2)o1,–,2 µM (active)
N#Cc1c(N2CCN(C(=O)c3ccccc3Cl)CC2)nc(-c2ccccc2)c2c1CCCC2,-17.9% (inactive),–
CC(C)N(C(=O)CSc1nc2ccccc2n1-c1ccccc1)C(C)C,-26.4% (inactive),–
O=C(c1cnccn1)N1CCC[C@@]2(CCN(c3ccncc3)C2)C1,4.46% (inactive),–
O=C(NCc1ccccc1)C(c1ccncc1)N(C(=O)c1csnn1)C1CC1 (stereo not drawn),-26.9% (inactive),–
CCCC1C(=O)N(c2ccccc2)C1c1ccccc1 (stereo not drawn),3.57% (inactive),–
Cc1ccc(S(=O)(=O)/N=C2/NC(=O)/C(=C/c3cccnc3)S2)cc1,-9.7% (inactive),–
Cc1ccc(C(N)=Nc2ccccc2)cc1,–,3.16 µM (active)
CCn1c(SCC(=O)c2ccccc2)nnc1-c1cccs1,–,14.1 µM (active)
O=C(CNC1CCCCCC1)Nc1ccccc1N1CCCCC1,–,1.41 µM (active)
O=C(O)/C=C\[C@H](O)c1ccc(Cl)cc1,0.669% (inactive),–
COC(=O)C/C=C\[C@H](C)[C@@H](OC)c1ccccc1Br,12.6% [at 11.4 µM] (inactive),–
CC(=O)Nc1ccc(N2C(=O)CC(c3ccccc3)CC2=O)cc1,-0.454% (inactive),–
COC(=O)c1[nH]c2cccc(OC)c2c1NC(=O)CN(C)CC1OCCO1,4.53% (inactive),–
CCC(NC(=O)Nc1cc(OC)c(OC)c(OC)c1)(C(F)(F)F)C(F)(F)F,-29.8% (inactive),–
COc1ccc(CNC(=O)Nc2cccs2)cc1OC,-3.61% (inactive),–
O=C(Nc1cccn(Cc2ccc(F)cc2)c1=O)NC1CCCCC1,-13.3% (inactive),–
C#C[C@]1(O)CC[C@H]2[C@H]3CCC4=Cc5oncc5C[C@]4(C)[C@@H]3CC[C@]21C,-6.07% (inactive),–
CCOc1cc(/C=N/n2cnnc2)c(Br)cc1O,0.114% (inactive),–
Cc1ccc(C(=O)N/N=C/c2cc(C)n(-c3ccc(Br)cc3)c2C)cc1[N+](=O)[O-],3.04% (inactive),–
O=C1CC(=O)N(CCc2ccc(F)cc2)C(=O)N1,-6.64% (inactive),–
COc1ccc(C(=O)CN2C(=O)NC(C)(c3ccccc3)C2=O)cc1OC (stereo not drawn),29.8% (inactive),–
CC1=C(C(N)=O)C(c2ccccn2)n2nc(SCc3ccccc3Cl)nc2N1 (stereo not drawn),-0.385% (inactive),–

SMILES,"activity, negative = inhibition",AC50
NC(N)=[N+]1CCc2ccccc2C1,-16.2% (inactive),–
Cc1noc(C)c1-c1nccc(N2CCOCC2)n1,7.41% (inactive),–
c1ccc2c(c1)oc1c(NCCCn3ccnc3)ncnc12,–,1.26 µM (active)
O=C(NC(C(=O)c1ccccc1)n1cnccc1=O)c1ccccc1 (stereo not drawn),-12.4% (inactive),–
O=S(=O)(c1cccc(-c2nnc(-c3ccc(Br)cc3)o2)c1)N1CCCCCC1,-13.3% (inactive),–
O=C(N/N=C1/C[C@@H](O)[C@@H](O)[C@@H]2[C@@H]3C(=O)N(Cc4ccc5c(c4)OCO5)C(=O)[C@H]3CC[C@H]12)OCc1ccccc1,-16.9% [at 11.4 µM] (inactive),–
COc1cc2c(C(=O)N3CCN(C)CC3)c(C)n(-c3ccccc3)c2cc1Br,7.75% (inactive),–
C#CCCCO/N=C1/[C@H]2O[C@@H]2[C@@H](O)[C@H]2[C@H]1CCn1c(=O)n(Cc3cc4c(cc3Cl)OCO4)c(=O)n12,-0.473% [at 11.4 µM] (inactive),–
Nc1nc(N)nc(CCCc2nc(N)nc(N)n2)n1,19.1% [at 11.4 µM] (inactive),–
Cc1cc(NC(=O)Nc2ccc(F)cc2)no1,-4.04% (inactive),–
Cc1cccc(C(=O)c2ccccc2C(=O)O)c1O,13.6% (inactive),–
COC(=O)[C@@]1(Cc2ccc(OC)cc2)[C@H]2c3cc(C(=O)N4CCCC4)n(CCn4cc([N+](=O)[O-])nc4C)c3C[C@H]2CN1C(=O)c1ccccc1,-0.835% (inactive),–
O=C(NNC(=O)c1ccccc1-n1cccc1)c1ccccc1,-24.4% (inactive),–
c1ccc2c(N3CCNCC3)nc(-c3ccc4c(c3)OCO4)nc2c1,–,3.16 µM (active)
Cc1cc(C)cc(-n2c(C)cc(C=C(C#N)C#N)c2C)c1,25.6% (inactive),–
c1ccc(C2CCC(N3CCC(N4CCCCC4)CC3)CC2)cc1 (stereo not drawn),–,14.1 µM (active)
CCO/C(C)=N/n1c2nc3ccccc3nc2c2c(=O)n(CC(C)C)c(C)nc21,18.8% (inactive),–
CC(=O)OC[C@H]1O[C@@H](O/N=C(\C)CCN2CCc3nc(-c4ccccc4)c(-c4ccccc4)cc3C2)[C@H](OC(C)=O)[C@@H](OC(C)=O)[C@H]1OC(C)=O,–,3.16 µM (active)
CCCCOc1ccc(OC(=O)c2cccnc2)cc1,-25.1% (inactive),–
N=C(N)c1ccccc1,0.724% (inactive),–
COc1cccc(C2C3(C#N)C(N)=NC(OC)(OC)C23C#N)c1 (stereo not drawn),-23.1% (inactive),–
CN1CCN(c2ncc3ncc(=O)n(-c4ccccc4)c3n2)CC1,-5.52% (inactive),–
O=C(NCc1ccc(Cl)cc1)c1ccc(Cl)cc1[N+](=O)[O-],-15.3% (inactive),–
Cc1ccc(C(c2nnnn2C2CCCC2)N2CCN3CCCC3C2)cc1 (stereo not drawn),–,0.447 µM (active)
CN(C)N1C(N)=C(C#N)C(c2cccnc2)C2=C1CC(C)(C)CC2=O (stereo not drawn),-16.9% (inactive),–

SMILES,"activity, negative = inhibition",AC50
COC(=O)[C@@H]1CC[C@H](C)[C@@H](c2ccc(C)cc2)N1C(=O)c1ccc(/C=N\O[C@@H](C)CN2CCCCc3nc(C)c(C)cc32)cc1,-20.9% [at 11.4 µM] (inactive),–
Cc1ccc(CNC(=O)CCNS(=O)(=O)c2ccc3c(c2)c(=O)n(C)c(=O)n3C)cc1,-11.3% (inactive),–
O=[N+]([O-])c1cccc(-c2nc(-c3cccs3)c(-c3cccs3)[nH]2)c1,–,15.8 µM (active)
O=C(Nc1ncc(Cc2cc(Cl)ccc2Cl)s1)c1ccc([N+](=O)[O-])cc1,-22.9% (inactive),–
COc1ccccc1-c1ccc2ncnc(N3CCOCC3)c2c1,-15.7% (inactive),–
Cc1nnc(NC(=O)CSc2ncnc3c2cnn3-c2ccccc2C)s1,9.93% (inactive),–
CCOC(=O)C(NC(C)=O)C(=O)O (stereo not drawn),24.2% (inactive),–
CN(CCc1ccccn1)c1ccc2c(c1)Cc1ccccc1-2,–,3.16 µM (active)
CCCCCSc1nnc(C)c(=O)[nH]1,9.5% (inactive),–
CCOC(=O)CC(=O)CSc1nc(-c2ccccc2)cc(-c2ccc(Cl)cc2)c1C#N,9.93% (inactive),–
Cn1c(=O)c(-c2ccc(F)cc2)nc2cnc(N3CCOCC3)nc21,4.78% (inactive),–
Cc1cc(NCCO)c2ccccc2n1,-41% (inactive),–
CCCn1nc(NC(=O)CC(C)C)c2cc3ccccc3nc21,-8.32% (inactive),–
NC1=NC2(CCCCCC2)n2c(nc3ccccc32)N1,–,12.6 µM (active)
CSc1nsc(SC)c1NC(=O)OCC1CCCO1 (stereo not drawn),-5.43% (inactive),–
O=C(Nc1ccc2oc(=O)c(C(=O)O)cc2c1)Oc1ccccc1,-5.11% [at 11.4 µM] (inactive),–
CO[C@H]1COC(=O)C/C=C\[C@@H](C)COC(=O)[C@@H](CCSC)NC(=O)C/C=C\[C@@H]1C,14% [at 11.4 µM] (inactive) and 6.2% [at 11.4 µM] (inactive),–
CCCCN1CCC(COC(=O)c2cc(Cl)c(N)c3c2OCCO3)CC1,–,1.26 µM (active)
N/C(=N\c1nc2ccccc2o1)NC(=O)c1ccccc1F,-0.637% (inactive),–
N[C@@H](Cc1ccnnc1)C(=O)O,-0.458% [at 11.4 µM] (inactive),–
Cc1ccc(NC(=O)NCCCc2ccccc2)cc1,-26.1% (inactive),–
Cc1ccc(N=Nc2c(N)n(-c3ccccc3)[nH]c2=O)cc1,-7.5% (inactive),–
Cc1noc(C)c1C(=O)N1CCC2(CCCN(c3ccncc3)C2)CC1,2.43% (inactive),–
